Compound activity as filed in PubChem.
JMJD2A Tudor inh: qHTS Assay for Inhibitors of JMJD2A-Tudor Domain | Lysine-specific demethylase 4A (Homo sapiens), O75164 | AlphaScreen JMJD2A-Tudor / H3K4me3 peptide binding | Potency, µM (titrated, usually from 114 µM), without a hit: at the highest dose activity change, negative = inhibition, most hits filed as inhibitors | 4.4% of 390,000 active | AID 504339, 2011; note: % is set by controls: 0 for no effect and ±100 for the full control effect; nearly all actives have a fitted effect of over 50% in size
BAZ2B block: qHTS Assay for Inhibitors of BAZ2B; AID 504333, 2011; 4.4% of 360,000 active; AlphaScreen BAZ2B-H3K14Ac peptide displacement; Potency, µM (highest dose often 114 µM), inactives show at the top dose activity change, negative = inhibition, actives largely listed as inhibitors; Bromodomain adjacent to zinc finger domain protein 2B (Homo sapiens), Q9UIF8; note: % is set by controls: 0 for no effect and ±100 for the full control effect; nearly all actives have a fitted effect of over 60% in size
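AlphaScreen luminescence quantifies BAZ2B engagement of H3K14Ac peptide; the protein and biotinylated peptide are both at 50 nM final, buffer PBS pH 7.4 with 0.01% Tween-20, all steps at room temperature.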
HP1b chromo inh: HTS for Inhibitors of HP1-beta Chromodomain Interactions with Methylated Histone Tails | Potency, µM (titrated, usually from 114 µM), for inactives: at the highest dose activity change, negative = inhibition, usual class: inhibitors | AID 540317, 2011 | 0.56% of 390,000 active | AlphaScreen HP1-beta / biotin-H3K9me3 peptide binding; note: nearly all actives have a fitted effect of over 70% in size
Target sequence (P83916 whole entry, looked up): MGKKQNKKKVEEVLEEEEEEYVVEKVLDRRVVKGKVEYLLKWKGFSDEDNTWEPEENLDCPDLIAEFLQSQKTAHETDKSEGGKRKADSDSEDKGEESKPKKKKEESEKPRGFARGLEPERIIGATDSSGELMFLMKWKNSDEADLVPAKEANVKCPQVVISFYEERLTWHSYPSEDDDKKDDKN
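Compound inhibition of the preformed complex between 50 nM HP1-beta and 50 nM biotinylated H3K9me3 peptide was read by AlphaScreen. Buffer was PBS pH 7.4 with 0.01% Tween-20. Incubations ran 30 min at room temperature, with 10 ug/mL donor/acceptor beads.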
G9a inh: qHTS Assay for Inhibitors of Histone Lysine Methyltransferase G9a. G9a H3K9 monomethylation, AlphaScreen, 2 h. Potency, µM (top dose mostly 102 µM), without a hit: at the top dose activity, negative = inhibition, hits mostly inhibitors. 8.8% of 350,000 active. AID 504332, 2011; note: % is set by controls: 0 for no effect and ±100 for the full control effect; nearly all actives have a fitted effect of over 75% in size
Target sequence (Q96KQ7 913-1193 limits assumed): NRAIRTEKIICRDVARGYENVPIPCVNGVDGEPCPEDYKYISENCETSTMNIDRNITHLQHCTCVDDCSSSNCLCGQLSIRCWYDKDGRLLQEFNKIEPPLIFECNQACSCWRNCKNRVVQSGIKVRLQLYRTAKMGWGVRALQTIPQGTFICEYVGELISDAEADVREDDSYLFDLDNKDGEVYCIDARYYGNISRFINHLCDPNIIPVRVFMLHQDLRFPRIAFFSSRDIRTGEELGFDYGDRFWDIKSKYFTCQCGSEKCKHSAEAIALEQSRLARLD
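Methyltransferase reactions run at room temperature for 2 h (20 nM enzyme, 500 nM biotin-H3K9 peptide, 20 uM SAM) after a 15 min compound preincubation; product detected by AlphaScreen beads and anti-H3K9me1 antibody.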
GLS inh: qHTS for Inhibitors of Glutaminase (GLS) | Glutaminase kidney isoform, mitochondrial (Homo sapiens), O94925 | GLS enzymatic activity, qHTS titration | Potency, µM (highest dose often 45.5 µM), for the others: at the top dose activity change, negative = inhibition, actives largely listed as inhibitors | 0.21% of 410,000 active; note: % is set by controls: 0 for no effect and ±100 for the full control effect
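Glutamate formation by hKGA was monitored fluorometrically using coupled glutamate oxidase, HRP and Amplex Red. Substrate was added as 1 mM L-glutamine solution; incubation was 30 min at RT after an initial read.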
Starred values were filed as active, the others as inactive; ? = inconclusive; . = not tested or not shown; ! = repeats disagree; [ ] = remark or other dose. Sampled rows, rich in hits. Any-hit rate of the full collection: about 10%. Calls come from the whole dose curve; as a rule, active = well fitted curve in the direction sought with a large enough effect; inconclusive = small, poorly fitted or top-dose-only effect, or another doubt; inactive = no such curve, though single readings can be large; an effect the other way counts as inactive or inconclusive. Potency is the fitted concentration of half-maximal effect.

SMILES	JMJD2A Tudor inh	BAZ2B block	HP1b chromo inh	G9a inh	GLS inh
O=C(CSc1nnc(-c2ccncc2)n1CC1CCCO1)NCc1ccccc1 (stereo not given)	5.5%[57.1 µM]	3.3%	12.6%	-45.5%[12.7 µM]	0.6%
CN(Cc1ccccc1)C(=O)C1CCN(S(=O)(=O)Cc2ccccc2)CC1	-24.5%	-2.9%	28.5%	-4.9%[59 µM]	9.0%
Cc1ccc2nc(NC(=O)CNS(=O)(=O)c3ccc(Br)s3)sc2c1	50.1µM*	-14.6%	5.8%	?	-0.7%
Cc1cc(C)c2c(n1)sc1c(=O)[nH]c(SCc3ccccc3)nc12	-4.3%	-1.4%	52.1%	?	-5.1%
COc1cccc(CN2CCCCC2C(=O)O)c1 (stereo not given)	-18.2%	-0.9%	17.9%	9.3%	0.0%
Cc1c(O)cnc2nn(-c3ccccc3)c(=N)n12	.	.	.	.	3.6%
NC(=O)c1c(N)[nH]c(C(=O)c2ccccc2)c1-c1ccccc1Br	.	.	.	.	33.9%
COC(=O)c1nc(N2CCN(S(=O)(=O)c3ccc(C)cc3)CC2)c2ccccc2n1	-21.8%	.	29.8%	.	.
CCn1c(C)c(C)c2cc(C(=O)NCCCN3CCOCC3)ccc21	?	-32.8%	6.3%	.	1.8%
OCCc1c[nH]c2ccccc12	-8.2%	-7.6%	16.8%	1.5%[12.7 µM]	22.2%
C=CCOc1ccc2ccccc2c1CNn1c(C)n[nH]c1=S	?	40.9%	26.8%	.	4.7%
COc1cccc(-c2nc(NCc3cccs3)c3ccccc3n2)c1	.	.	.	-39.6%[0.501 µM]	.
Cc1cc(C(C)(C)C)ccc1OCCn1ccnc1	14.1µM*	35.5µM*	?	22.4µM*	9.3%
COc1ccc(NC(=O)C2=C(C)Nc3ncnn3C2c2ccc[nH]2)cc1 (stereo not given)	-7.0%	-22.5%	20.3%[57 µM]	8.4%[59 µM]	-16.2%
COc1ccc(-c2[nH]c(-c3cccc(OC)c3)nc2SCC(=O)Nc2ccc3c(c2)OCO3)cc1	?	?	?	10µM*	-13.5%
CN=c1scc(-c2c[nH]c3ccccc23)n1C	-19.4%	-12.9%	16.5%	39.8µM*	-2.9%
COc1ccc(NC(=O)Cn2nnc(C(=O)NCc3ccc4c(c3)OCO4)c2N)c(OC)c1	28.2µM*	-4.2%	10.8%	7.2%[59 µM]	17.1%
O=C(O)c1cccc(N/N=C/c2ccc(F)c(F)c2)c1	-18.2%	5.7%	39.4%	7.94µM*	?
CCOc1ccccc1-n1c(SCC(=O)Nc2ccccc2C(=O)O)nc2ccccc2c1=O	-1.4%	9.3%	24.5%	50.1µM*	23.8%
CC(C)N1CCN(Cc2ccncc2)CC1CCO (stereo not given)	-12.7%	-1.9%	41.9%	.	1.0%
O=C(CCC1CCCNC1)c1ccccc1 (stereo not given)	.	2.6%	.	50.1µM*	.
CCOC(=O)Cn1c2c(c(=N)c3c1CCC3)CCCC2	7.4%	4.0%	28.0%	22.7%	-1.1%
COc1ccc(N2CCN(C(=O)CSc3ccccc3)CC2)cc1	-29.4%	79.4µM*	4.0%	?	18.3%
CCOC(=O)c1c(Cc2ccccc2)c[nH]c1C	-10.2%	-14.9%	-12.9%	56.2µM*	-11.1%
C[C@H]1COc2cccc(N3CCC[C@H]3CO)c2S(=O)(=O)N1	.	.	.	.	43.4%
SMILES	JMJD2A Tudor inh	BAZ2B block	HP1b chromo inh	G9a inh	GLS inh
CC1(C)Cc2c(c(=S)nc(-c3ccccc3)n2Cc2cccnc2)CO1	-2.2%	-11.5%	24.5%	35.5µM*	2.9%
COc1ccc(C(=O)NCC(=O)OCC(=O)N2N=C(c3ccc(Cl)cc3)CC2c2ccco2)cc1OC (stereo not given)	-35.4%	-26.8%	16.5%	20µM*	2.0%
COc1ccc(N2CCN(S(=O)(=O)CCNC(=O)COc3ccccc3C)CC2)cc1	-33.1%	?	8.0%	44.7µM*	-14.5%
NC(CSCc1ccccc1Cl)C(=O)O (stereo not given)	-5.7%	?	41.7%	35.5µM*	-0.3%
COC(=O)c1c(NC(=O)Cc2cccs2)sc2c1CCCC2	?	79.4µM*	-2.5%	14.6%[59 µM]	15.3%
COc1ccc(-c2nc3sc(CCNC(=O)C(=O)Nc4ccccc4C#N)c(C)n3n2)cc1	0.6%	-2.0%	29.4%	9.8%[59 µM]	-13.2%
CCc1ccc(NC(=O)CCn2cccc2)cc1	-29.8%[57.1 µM]	?	-16.8%	50.1µM*	4.1%
CCC(=O)NNc1ccc(Br)cc1	-0.7%	-11.2%	33.1%	?	7.9%
CCOc1ccc(NC(=O)Cn2c(=O)n(CC(=O)NCc3ccccc3Cl)c(=O)c3sccc32)cc1	-15.4%	-1.1%	16.7%	0.7%[59 µM]	0.9%
COc1ccc(NC(=O)c2oc3ccccc3c2NC(=O)C23CC4CC(CC(C4)C2)C3)c(OC)c1	-15.2%	-15.8%	24.6%	9.1%[59 µM]	-7.8%
CCSc1ncc(Cl)c(C(=O)Nc2nc3ccc(S(C)(=O)=O)cc3s2)n1	-14.2%	5.3%	44.8%	2.2%[59 µM]	-2.4%
CCOC(=O)Cc1csc(N/N=C/c2cccc([N+](=O)[O-])c2)n1	-6.5%	-38.8%	8.7%	-3.2%	-21.8%
COc1ccc(OCC(O)CNC(=O)Nc2cccc3ccccc23)cc1 (stereo not given)	-30.4%	-16.5%	-10.0%	-17.3%	-5.3%
C/C(CCC(=O)OC[C@H]1O[C@H](C#Cc2ccccc2)C=C[C@@H]1Oc1ccc(C)cc1)=N\O[C@@H](C)CN1CCCCc2nc(C)c(C)cc21	.	-36.8%	.	35.5µM*	.
CC(=O)Nc1ccc(S(=O)(=O)NCC(=O)OCC(=O)N2CCCc3ccccc32)cc1	-5.5%	-2.6%	39.8%	3.9%[59 µM]	-0.8%
CC(C)C(=O)Nc1ccc2nn(-c3ccccc3)nc2c1	2.1%	-1.1%	59.8%	16.6%	-10.8%
Cc1ccccc1NC(=O)c1nn(C)c(C(=O)Nc2ccccc2C)c1[N+](=O)[O-]	-18.2%	-4.1%	25.1%	6.4%	1.8%
CN1CC(=O)NC1=NC(=O)c1cc(F)c(F)cc1Cl	-24.1%	?	16.6%	31.6µM*	-7.1%
CCCC(=O)NC(c1ccc(C)cc1)c1ccc2cccnc2c1O (stereo not given)	56.2µM*	14.1µM*	56.5%	-4.2%	6.6%
Cc1cc(-c2ccc(S(=O)(=O)Nc3ccccc3F)s2)on1	-11.0%	6.5%	62.7%	0.4%[59 µM]	12.9%
O=C(Cn1c(=O)n(-c2ccc(Cl)cc2)c(=O)c2c3c(sc21)CCCCC3)Nc1cccc(Cl)c1	5.5%	-1.1%	29.2%	10.8%[59 µM]	-1.7%
Cc1ccc(C)c(Nc2c([N+](=O)[O-])c(=O)oc3ccccc23)c1	?	-27.1%	-22.5%	-10.0%[59 µM]	13.2%
CC1(C(=O)NCc2cccc3ccccc23)CCN1Cc1ccc(OC(F)(F)F)cc1 (stereo not given)	.	.	.	.	-1.5%
